Assay results taken from the supplement of paper PMC11417369.
± gives the standard deviation of the averaged measurements. Whole data set: some 25,000 sequences, median “ln(normalized median fluorescence intensity)” near 8.6, cut for the highest 2% near 10. The entries come from a sample that favours the highest values as a whole.

Test system: PfAP2-EXP AP2 domain (GST-tagged)
Experiment: gcPBM binding intensity (ln(normalized median fluorescence intensity)); higher = stronger DNA binding
Procedure, shortened: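 Binding intensity values are the highest Masliner-normalised natural-log median intensity among replicate spots of either probe orientation. The binding step lasted 1 h in 1× PBS with 1% milk, 0.2 mg/ml BSA, 0.5% salmon testes DNA and 0.03% Triton X-100, using GST-tagged P. falciparum DNA-binding domains expressed in E. coli on an Agilent 4 × 180k array of primer-extended double-stranded 36-bp intergenic genomic probes plus negative controls. Alexa488 anti-GST antibody and a 488 nm scan detected bound protein.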

| Sequence | gcPBM binding intensity (ln) |
| --- | --- |
| TAAAAATATAGGTATACACACATATAAATATAAATA [CACACA_site7785] | 8.54 ± 0.4 |
| AACTATAATTAAAGGATGCACTTGAAGGCATTTCAA [GTGCAC_site9689] | 8.34 ± 0.35 |
| AAAAAAATATATATTACACACATATATACCTATATA [CACACA_site5688] | 8.18 ± 0.47 |
| TAAAAAAAAAAAATGTGTACATATTATATATATCTT [XGTACX_site2615] | 8.22 ± 0.3 |
| ATATTGTTATATGTTTGTACATATTTTTTATATTTT [XGTACX_site6834] | 8.93 ± 0.91 |
| TATAAACATAAATATACACACAAACATATATGTATT [CACACA_site8324] | 8.51 ± 0.42 |
| AAAATAATAATAGGCACACATATATATATATATATA [CACACA_site2058] | 10.1 ± 0.33 |
| GGAATTATAATAAATGGTACACATAAAAAAAAAAAA [XGTACX_site8343] | 8.77 ± 0.59 |
| TTTTTTTTTTTTTTTTTTTTACGATATATTTTAAAA [XGTACX_negctrl_site401] | 8.03 ± 0.67 |
| ATATATATATGTTACTGTACTAATTTATATGTTAAT [XGTACX_site3341] | 9.665 ± 0.064 |
| ATTTTGATAACCGTACGTACATATATATATATATAT [XGTACX_site6605] | 10.3 ± 0.35 |
| ACTACATAATATTTACGTACCTAAAAAATTCTTATA [XGTACX_site509] | 8.51 ± 0.33 |
| AAGAATATAATCTTCACACATATATATATATATATA [CACACA_site5927] | 10.2 ± 0.33 |
| CATATTTTTTCTTAAACACACACATATATATATATA [CACACA_site8920] | 10.1 ± 0.41 |
| TTTTTTAAATTTAAAGTGCATTATTATATATTTGTA | 8.65 ± 0.15 |
| TATGTATATTTTAATTGTACGTGTATGGTTGTAAAT [XGTACX_site8738] | 8.79 ± 0.38 |
| TATATATATATATAGGTGCAATATTGAAAAAATATC [GTGCAC_site9535] | 10.3 ± 0.21 |
| CAATATAAAATAAAATGTACTTGTAGTAAAGGGATA [XGTACX_site1452] | 8.79 ± 0.35 |
| TAAAGTTTTTTTTTAACACACACATAATAAAATAAA [CACACA_site8042] | 8.46 ± 0.51 |

| Sequence | gcPBM binding intensity (ln) |
| --- | --- |
| AAAAATAAAGGGTGTGCACACAAAAATATATATATA [CACACA_site1727] | 9.805 ± 0.078 |
| AATAAAAAACATGAAAGTACTTTAAAAAAGGTAATA [XGTACX_site1897] | 8.9 ± 0.45 |
| CATAATATATATTGAGCATGCTACTATTGTTAGAAA [TGCATGCA_site740] | 9 ± 0.31 |
| AAAAAAAATATACATACATGCATACATAAGTTTCTA [TGCATGCA_site998] | 8.49 ± 0.24 |
| TATTTTAAAAAAAAAAGTACACATAATATATATAAC [XGTACX_site5416] | 8.64 ± 0.26 |
| ATATATATATATATAAAGTGAAGTATGAGGGAAATA [XGTACX_negctrl_site497] | 10.1 ± 0.3 |
| ATTTATATTTTATATACACACATGAACTTATATGGA [CACACA_site3167] | 8.37 ± 0.41 |
| TGTATGAAATATATTACACACATATAAAATCTATAT [CACACA_site6514] | 8.35 ± 0.57 |
| TATTTAAGAATATGAAGTACATATATTATTTAAAAA [XGTACX_site7897] | 8.15 ± 0.29 |
| AAAAAAAAAAAAAACACACACATATAATATATTTAA [CACACA_site1337] | 8.35 ± 0.38 |
| TTAATATATTTTAAAAGTACATAATATTATTTTTTA [XGTACX_site3642] | 8.04 ± 0.26 |
| ATATTTACCACTGTATGTACATATATAAAATATATC [XGTACX_site6373] | 8.81 ± 0.18 |
| TATAATAATATTATAGTGCATATTATTTATATATAA [GTGCAC_site9820] | 8.22 ± 0.2 |
| TTTTTAATTTACTGTCATAGGTACCTTAACTTATCA [CACACA_negctrl_site1664] | 8.72 ± 0.49 |
| TTTTTTAATTAATTACCTTTGAATGTGTATTAGGAC [GTGCAC_negctrl_site651] | 8.49 ± 0.26 |
| TTCTTAATATTGCATGCACACTATATAATAATTGAA [CACACA_site4720] | 10.41 ± 0.057 |
| GCATATATTATATATTTATTTATTTTTTTTTTTTAA [GTGCAC_negctrl_site193] | 8.32 ± 0.46 |
| ATTTAGAAAAATAAAACACACATATATATGTAAATA [CACACA_site4113] | 8.66 ± 0.48 |
| TTTATGAAACAGTGCACACATAAAAATAAATACATA [CACACA_site5631] | 9.175 ± 0.035 |

| Sequence | gcPBM binding intensity (ln) |
| --- | --- |
| TATATATATATATATTGTACTTTATATGTTCTTATA [XGTACX_site7545] | 10.3 ± 0.11 |
| TAAATAAAAAAACACACACACATATATATATATATA [CACACA_site2269] | 10.2 ± 0.25 |
| CATATAAATAAACACACACACACATATATATATATA [CACACA_site5309] | 10.2 ± 0.29 |
| TATATATATATATACACACACACACCCCAAAGCGTA [CACACA_site64] | 10.4 ± 0.15 |
| GCTATAAATATAATCACACATAAATATATAATATAT [CACACA_site5144] | 8.23 ± 0.29 |
| TTAACAGTAAAACACAGTACATATATACTTAAAACA [XGTACX_site1930] | 8.59 ± 0.35 |
| ATATAAATAAAAAAAAAAAAAAAAAAAAAAAAAAAA [CACACA_negctrl_site972] | 8.01 ± 0.43 |
| TTGTTAATGGTACGAACACACATATAAAGATGCATA [CACACA_site2044] | 8.64 ± 0.54 |
| TACATAAATTTTAATACATGCAAATAAAATATATAA [TGCATGCA_site131] | 8.88 ± 0.4 |
| ACACATAATATGTGTAGTACTTTTTCTTTAACATTA [XGTACX_site1436] | 8.64 ± 0.36 |
| TATATATAGAAACACACACACATATATATATATATT [CACACA_site4115] | 8.7 ± 0.37 |
| GTTTTCTAGTGGGGGTGTACATATTTATATTTAATA [XGTACX_site8378] | 10.9 ± 0.34 |
| ATTACATGCAATATATGTACGTAATATATATATATA [XGTACX_site2300] | 9.91 ± 0.38 |
| CACAGACACGGACACACACACATATATATATATATA [CACACA_site5248] | 10.2 ± 0.26 |
| GTAGTAATAAATCTAGTGCATTATATATAACAAAAA [GTGCAC_site9803] | 8.81 ± 0.3 |
| TTTCTTTTTATATTCACACATAAATATATATATATA [CACACA_site6053] | 9.81 ± 0.28 |
| TTTAATCAATGATTTAATGAAAAAAGCAAAAAAAAA [GTGCAC_negctrl_site213] | 8.38 ± 0.45 |
| ATATATAATTAATTTTGTACACATAAAAAAAAAAAT [XGTACX_site6647] | 8.59 ± 0.42 |
| TATATTTATTTATACACATGCATATTTTAAGGGCTC [TGCATGCA_site885] | 8.72 ± 0.4 |
